Laboratory results from article PMC7862700, “An all-to-all approach to the identification of sequence-specific readers for epigenetic DNA modifications on cytosine”.

Assays:
Experiment in all cases: DAPPL (digital affinity profiling via proximity ligation, sequencing); 10 mM Tris-HCl pH 7.5, 50 mM NaCl, 1 mM DTT, 4% glycerol, room temperature, 30 min; GST-TFs on glutathione beads, 16-mer random dsDNA library, 0.1% formaldehyde crosslink after washing; high values mean tight binding
Details in all cases: protein: recombinant; tags: N-terminal GST; dsDNA, one strand shown
ELK1 = target: T1, ELK1 (Homo sapiens, UniProt P19419 1-428)
T1 sequence: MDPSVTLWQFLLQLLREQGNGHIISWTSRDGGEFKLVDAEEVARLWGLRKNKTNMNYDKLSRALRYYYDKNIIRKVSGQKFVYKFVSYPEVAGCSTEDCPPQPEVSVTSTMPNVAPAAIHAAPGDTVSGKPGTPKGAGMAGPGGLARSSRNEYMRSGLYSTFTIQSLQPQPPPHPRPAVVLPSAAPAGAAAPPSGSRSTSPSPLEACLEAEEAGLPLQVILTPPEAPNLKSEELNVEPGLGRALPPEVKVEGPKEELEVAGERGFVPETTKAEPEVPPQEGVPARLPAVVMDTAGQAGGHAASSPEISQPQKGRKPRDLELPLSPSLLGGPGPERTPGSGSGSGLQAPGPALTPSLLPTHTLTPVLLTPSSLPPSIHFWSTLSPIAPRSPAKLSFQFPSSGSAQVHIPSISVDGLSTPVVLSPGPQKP
Method in brief: (§1)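 Sequencing on an Illumina NextSeq500 followed washing, crosslinking with 0.1% formaldehyde, proximity ligation (BsaI/T4 ligase, 1 h, 37 °C) and PCR amplification of pools that had been incubated for 30 min at room temperature with 200 nmole of a random double-stranded 16-mer DNA library in Tris/NaCl/DTT/glycerol buffer. Each pool held DNA-barcoded human transcription factors, expressed in yeast as GST fusions and captured on glutathione beads, plus a tag-only sample. Binding signal is a hexamer's read frequency for a factor divided by its frequency in the tag-only sample.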

GABPA = target: T2, GABPA (Homo sapiens, UniProt Q06546 1-454)
T2 sequence: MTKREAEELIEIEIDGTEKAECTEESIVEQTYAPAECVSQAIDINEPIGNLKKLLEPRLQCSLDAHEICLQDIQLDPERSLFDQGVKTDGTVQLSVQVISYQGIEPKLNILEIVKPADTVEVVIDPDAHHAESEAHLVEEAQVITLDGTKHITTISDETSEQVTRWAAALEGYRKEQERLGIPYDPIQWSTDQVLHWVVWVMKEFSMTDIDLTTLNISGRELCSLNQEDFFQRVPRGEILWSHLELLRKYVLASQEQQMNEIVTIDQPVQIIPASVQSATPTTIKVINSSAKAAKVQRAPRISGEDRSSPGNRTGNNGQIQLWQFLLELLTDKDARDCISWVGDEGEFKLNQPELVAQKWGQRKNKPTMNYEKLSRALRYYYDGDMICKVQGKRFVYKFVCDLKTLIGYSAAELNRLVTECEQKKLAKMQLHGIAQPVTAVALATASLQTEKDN
Method in brief: as §1

ERG = target: T3, ERG (Homo sapiens, UniProt P11308 1-479)
T3 sequence: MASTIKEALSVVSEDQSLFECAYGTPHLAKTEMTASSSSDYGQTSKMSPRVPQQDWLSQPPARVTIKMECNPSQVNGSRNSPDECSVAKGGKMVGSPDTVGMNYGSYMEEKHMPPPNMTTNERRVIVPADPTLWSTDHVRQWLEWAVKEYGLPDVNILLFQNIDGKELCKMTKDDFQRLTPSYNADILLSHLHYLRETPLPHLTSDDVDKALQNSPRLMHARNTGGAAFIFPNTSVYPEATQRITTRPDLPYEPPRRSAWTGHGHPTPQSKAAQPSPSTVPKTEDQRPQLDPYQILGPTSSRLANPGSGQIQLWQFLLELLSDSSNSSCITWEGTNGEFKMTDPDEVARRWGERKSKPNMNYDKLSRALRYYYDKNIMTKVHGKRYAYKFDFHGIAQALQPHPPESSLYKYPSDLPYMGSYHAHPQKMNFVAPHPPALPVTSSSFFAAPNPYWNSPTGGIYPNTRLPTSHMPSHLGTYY
Method in brief: as §1

ELF1 = ELF1 (Homo sapiens, UniProt P32519 1-619)
Chain of ELF1 (P32519 whole entry): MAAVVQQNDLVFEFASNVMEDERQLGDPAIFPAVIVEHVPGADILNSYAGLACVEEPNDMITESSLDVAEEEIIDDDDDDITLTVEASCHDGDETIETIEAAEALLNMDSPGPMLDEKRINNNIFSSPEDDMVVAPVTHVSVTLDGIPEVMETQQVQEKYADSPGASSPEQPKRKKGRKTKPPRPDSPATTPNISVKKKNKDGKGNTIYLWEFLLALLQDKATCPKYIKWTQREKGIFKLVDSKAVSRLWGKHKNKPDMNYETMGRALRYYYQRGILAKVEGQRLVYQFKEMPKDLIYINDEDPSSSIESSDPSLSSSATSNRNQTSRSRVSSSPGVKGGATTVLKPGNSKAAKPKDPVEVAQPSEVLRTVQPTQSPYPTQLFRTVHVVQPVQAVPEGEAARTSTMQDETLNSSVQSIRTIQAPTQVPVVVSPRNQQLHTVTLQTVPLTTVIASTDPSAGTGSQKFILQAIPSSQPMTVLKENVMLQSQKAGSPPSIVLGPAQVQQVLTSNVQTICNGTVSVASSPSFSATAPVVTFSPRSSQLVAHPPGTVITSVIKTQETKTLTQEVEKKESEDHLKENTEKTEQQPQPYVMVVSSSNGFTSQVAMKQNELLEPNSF
Method in brief: as §1

EHF = target: T4, EHF (Homo sapiens, UniProt Q9NZC4 1-300)
T4 sequence: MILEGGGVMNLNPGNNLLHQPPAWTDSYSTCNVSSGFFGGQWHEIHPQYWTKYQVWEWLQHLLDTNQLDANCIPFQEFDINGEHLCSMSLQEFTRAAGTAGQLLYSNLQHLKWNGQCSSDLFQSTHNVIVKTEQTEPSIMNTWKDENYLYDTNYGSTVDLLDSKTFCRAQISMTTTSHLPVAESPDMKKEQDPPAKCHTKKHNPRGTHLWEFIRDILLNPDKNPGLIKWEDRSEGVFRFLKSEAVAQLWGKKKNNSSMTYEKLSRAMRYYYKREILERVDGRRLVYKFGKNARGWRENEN
Method in brief: as §1

SPIB = SPIB (Homo sapiens, UniProt Q01892 1-262)
Chain of SPIB (Q01892 whole entry): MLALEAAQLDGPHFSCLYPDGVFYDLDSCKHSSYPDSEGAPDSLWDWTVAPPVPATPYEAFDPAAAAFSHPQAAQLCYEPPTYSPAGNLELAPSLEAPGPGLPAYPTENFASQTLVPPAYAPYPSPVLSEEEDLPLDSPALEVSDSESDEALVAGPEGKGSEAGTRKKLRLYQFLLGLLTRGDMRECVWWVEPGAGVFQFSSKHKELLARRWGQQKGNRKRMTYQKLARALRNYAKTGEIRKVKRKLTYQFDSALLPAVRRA
Method in brief: as §1

FEV = target: T5, FEV (Homo sapiens, UniProt Q99581 1-238)
T5 sequence: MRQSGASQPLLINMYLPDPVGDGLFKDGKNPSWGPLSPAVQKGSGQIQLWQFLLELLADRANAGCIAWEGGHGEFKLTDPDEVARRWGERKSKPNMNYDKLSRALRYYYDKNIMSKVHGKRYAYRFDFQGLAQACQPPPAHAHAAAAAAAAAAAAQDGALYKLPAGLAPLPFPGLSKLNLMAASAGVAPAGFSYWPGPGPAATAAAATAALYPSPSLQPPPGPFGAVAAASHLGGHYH
Method in brief: as §1

ETV5 = ETV5 (Homo sapiens, UniProt P41161 1-510)
Chain of ETV5 (P41161 whole entry): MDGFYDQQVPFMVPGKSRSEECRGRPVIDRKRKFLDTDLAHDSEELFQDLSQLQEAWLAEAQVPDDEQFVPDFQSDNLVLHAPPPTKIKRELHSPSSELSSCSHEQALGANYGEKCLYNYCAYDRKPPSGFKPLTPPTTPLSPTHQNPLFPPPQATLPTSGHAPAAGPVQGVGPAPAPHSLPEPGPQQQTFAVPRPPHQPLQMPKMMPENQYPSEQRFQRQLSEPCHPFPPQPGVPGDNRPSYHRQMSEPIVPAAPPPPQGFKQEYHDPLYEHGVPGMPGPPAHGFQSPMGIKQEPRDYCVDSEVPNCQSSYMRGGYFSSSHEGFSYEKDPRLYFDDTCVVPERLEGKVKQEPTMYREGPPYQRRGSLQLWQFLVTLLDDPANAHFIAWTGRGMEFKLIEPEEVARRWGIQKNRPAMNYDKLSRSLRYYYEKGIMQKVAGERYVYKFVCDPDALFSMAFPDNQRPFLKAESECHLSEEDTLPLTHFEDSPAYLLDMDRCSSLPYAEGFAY
Method in brief: as §1

ELF4 = ELF4 (Homo sapiens, UniProt Q99607 1-663)
Chain of ELF4 (Q99607 whole entry): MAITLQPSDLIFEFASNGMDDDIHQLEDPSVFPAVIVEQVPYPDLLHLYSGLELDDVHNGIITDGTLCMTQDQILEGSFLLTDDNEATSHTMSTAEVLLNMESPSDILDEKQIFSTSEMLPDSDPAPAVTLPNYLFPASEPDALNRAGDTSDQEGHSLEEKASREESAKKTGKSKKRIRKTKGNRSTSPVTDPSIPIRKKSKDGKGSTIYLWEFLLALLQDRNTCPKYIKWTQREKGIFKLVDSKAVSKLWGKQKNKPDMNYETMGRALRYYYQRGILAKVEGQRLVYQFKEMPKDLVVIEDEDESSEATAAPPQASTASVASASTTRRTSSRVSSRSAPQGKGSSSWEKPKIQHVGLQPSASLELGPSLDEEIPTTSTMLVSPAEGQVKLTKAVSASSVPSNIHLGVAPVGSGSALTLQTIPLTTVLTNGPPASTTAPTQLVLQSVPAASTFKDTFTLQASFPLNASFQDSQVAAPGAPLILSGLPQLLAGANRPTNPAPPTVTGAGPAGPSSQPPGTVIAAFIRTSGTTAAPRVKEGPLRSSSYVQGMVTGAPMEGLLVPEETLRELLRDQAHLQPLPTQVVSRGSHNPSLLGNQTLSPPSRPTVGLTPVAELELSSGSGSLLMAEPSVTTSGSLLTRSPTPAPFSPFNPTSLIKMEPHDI
Method in brief: as §1

ETV2 = target: T6, ETV2 (Homo sapiens, UniProt O00321 1-342)
T6 sequence: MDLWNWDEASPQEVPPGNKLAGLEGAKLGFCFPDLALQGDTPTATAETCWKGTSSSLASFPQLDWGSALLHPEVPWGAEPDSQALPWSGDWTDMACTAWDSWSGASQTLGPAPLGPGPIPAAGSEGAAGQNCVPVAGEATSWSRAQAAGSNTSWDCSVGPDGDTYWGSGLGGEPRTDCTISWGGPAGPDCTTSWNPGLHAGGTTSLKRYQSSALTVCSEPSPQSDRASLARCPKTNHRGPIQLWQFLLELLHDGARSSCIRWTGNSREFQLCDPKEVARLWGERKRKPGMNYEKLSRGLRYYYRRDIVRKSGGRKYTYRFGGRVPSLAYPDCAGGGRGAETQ
Method in brief: as §1

ELF3 = target: T7, ELF3 (Homo sapiens, UniProt P78545 1-371)
T7 sequence: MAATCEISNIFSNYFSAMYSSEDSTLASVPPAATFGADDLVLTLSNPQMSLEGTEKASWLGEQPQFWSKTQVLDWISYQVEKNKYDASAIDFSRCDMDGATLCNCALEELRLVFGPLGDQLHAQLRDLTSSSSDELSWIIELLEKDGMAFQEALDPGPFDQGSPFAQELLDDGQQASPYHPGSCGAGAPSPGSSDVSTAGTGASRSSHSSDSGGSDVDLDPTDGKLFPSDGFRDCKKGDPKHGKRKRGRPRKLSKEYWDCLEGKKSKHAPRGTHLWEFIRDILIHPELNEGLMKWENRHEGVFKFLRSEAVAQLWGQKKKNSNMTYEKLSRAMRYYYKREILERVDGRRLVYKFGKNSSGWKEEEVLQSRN
Method in brief: as §1

ETV1 = ETV1 (Homo sapiens, UniProt P50549 1-477)
Chain of ETV1 (P50549 whole entry): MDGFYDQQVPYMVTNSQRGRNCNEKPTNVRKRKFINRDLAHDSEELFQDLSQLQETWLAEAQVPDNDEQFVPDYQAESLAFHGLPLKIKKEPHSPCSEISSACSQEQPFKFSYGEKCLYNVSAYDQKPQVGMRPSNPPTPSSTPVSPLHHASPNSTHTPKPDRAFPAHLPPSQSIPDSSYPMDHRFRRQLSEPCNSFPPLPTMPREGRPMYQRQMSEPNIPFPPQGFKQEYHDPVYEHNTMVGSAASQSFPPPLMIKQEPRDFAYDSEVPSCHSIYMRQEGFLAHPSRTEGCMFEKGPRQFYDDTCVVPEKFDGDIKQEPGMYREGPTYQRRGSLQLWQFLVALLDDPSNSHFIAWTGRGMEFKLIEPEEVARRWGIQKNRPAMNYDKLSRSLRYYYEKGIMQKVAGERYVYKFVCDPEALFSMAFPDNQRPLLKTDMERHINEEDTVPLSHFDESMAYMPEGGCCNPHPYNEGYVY
Method in brief: as §1

ERF = target: T8, ERF (Homo sapiens, UniProt P50548 1-548)
T8 sequence: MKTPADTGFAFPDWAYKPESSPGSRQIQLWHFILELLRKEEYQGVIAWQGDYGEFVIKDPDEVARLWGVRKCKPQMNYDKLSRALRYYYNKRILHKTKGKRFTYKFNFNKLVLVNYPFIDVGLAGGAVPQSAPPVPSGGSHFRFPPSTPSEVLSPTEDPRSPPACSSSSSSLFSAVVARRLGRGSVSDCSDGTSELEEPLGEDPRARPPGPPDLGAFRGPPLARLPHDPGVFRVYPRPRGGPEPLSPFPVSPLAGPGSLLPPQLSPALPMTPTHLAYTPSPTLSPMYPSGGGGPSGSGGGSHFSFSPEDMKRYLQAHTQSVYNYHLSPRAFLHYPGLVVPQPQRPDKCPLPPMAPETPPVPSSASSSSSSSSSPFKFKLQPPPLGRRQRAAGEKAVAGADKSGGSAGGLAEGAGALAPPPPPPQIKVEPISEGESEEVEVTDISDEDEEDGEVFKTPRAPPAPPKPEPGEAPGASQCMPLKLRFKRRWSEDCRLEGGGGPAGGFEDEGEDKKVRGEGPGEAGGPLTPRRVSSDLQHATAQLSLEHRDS
Method in brief: as §1

ETV3L = target: T9, ETV3L (Homo sapiens, UniProt Q6ZN32 1-361)
T9 sequence: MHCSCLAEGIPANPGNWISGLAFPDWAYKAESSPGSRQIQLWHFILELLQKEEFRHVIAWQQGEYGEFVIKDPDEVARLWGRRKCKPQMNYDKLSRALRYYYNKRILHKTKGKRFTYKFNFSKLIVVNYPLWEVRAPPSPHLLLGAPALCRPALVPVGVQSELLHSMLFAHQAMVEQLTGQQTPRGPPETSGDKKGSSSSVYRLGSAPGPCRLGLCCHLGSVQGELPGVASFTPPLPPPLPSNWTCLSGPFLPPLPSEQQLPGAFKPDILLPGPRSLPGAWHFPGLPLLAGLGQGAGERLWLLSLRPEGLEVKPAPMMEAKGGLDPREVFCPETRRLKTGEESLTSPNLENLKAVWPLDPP
Method in brief: as §1

ETS2 = target: T10, ETS2 (Homo sapiens, UniProt P15036 1-469)
T10 sequence: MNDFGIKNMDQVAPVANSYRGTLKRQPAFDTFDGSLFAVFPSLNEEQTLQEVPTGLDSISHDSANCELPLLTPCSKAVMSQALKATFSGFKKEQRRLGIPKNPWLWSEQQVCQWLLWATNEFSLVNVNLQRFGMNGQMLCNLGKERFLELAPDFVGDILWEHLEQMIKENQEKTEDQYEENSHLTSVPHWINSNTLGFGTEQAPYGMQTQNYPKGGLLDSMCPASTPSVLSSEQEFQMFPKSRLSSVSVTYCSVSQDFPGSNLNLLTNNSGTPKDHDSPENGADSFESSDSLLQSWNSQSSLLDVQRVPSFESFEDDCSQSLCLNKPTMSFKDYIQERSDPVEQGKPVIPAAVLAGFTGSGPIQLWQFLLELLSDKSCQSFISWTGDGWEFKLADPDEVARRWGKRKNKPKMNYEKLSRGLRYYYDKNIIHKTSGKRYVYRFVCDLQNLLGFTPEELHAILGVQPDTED
Method in brief: as §1

SPDEF = target: T11, SPDEF (Homo sapiens, UniProt O95238 1-335)
T11 sequence: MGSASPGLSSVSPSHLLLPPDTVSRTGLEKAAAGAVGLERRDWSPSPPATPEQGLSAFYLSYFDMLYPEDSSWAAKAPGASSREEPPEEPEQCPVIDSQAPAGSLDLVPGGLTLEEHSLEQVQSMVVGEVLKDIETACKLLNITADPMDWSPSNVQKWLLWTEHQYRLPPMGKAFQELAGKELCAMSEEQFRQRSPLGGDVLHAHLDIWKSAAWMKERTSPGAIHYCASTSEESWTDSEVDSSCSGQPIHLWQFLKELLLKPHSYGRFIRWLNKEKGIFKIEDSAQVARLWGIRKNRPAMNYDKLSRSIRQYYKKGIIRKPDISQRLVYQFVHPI
Method in brief: as §1

ETV7 = target: T12, ETV7 (Homo sapiens, UniProt Q9Y603 1-341)
T12 sequence: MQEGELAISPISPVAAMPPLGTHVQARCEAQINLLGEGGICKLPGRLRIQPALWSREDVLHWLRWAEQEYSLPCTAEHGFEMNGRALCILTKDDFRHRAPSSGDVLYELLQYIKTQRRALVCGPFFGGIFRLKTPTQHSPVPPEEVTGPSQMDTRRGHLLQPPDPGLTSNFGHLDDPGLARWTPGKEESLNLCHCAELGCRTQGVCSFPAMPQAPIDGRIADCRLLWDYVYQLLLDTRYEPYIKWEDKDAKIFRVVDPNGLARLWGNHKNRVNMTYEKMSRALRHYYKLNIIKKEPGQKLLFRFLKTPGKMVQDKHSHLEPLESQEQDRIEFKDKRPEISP
Method in brief: as §1

ETV3 = target: T13, ETV3 (Homo sapiens, UniProt P41162-2 1-143)
T13 sequence: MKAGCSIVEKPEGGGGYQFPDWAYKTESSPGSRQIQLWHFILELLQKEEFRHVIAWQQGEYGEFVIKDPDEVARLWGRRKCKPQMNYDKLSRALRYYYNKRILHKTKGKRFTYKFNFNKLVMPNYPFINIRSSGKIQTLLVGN
Method in brief: as §1

ETV6 = ETV6 (Homo sapiens, UniProt P41212 1-452)
Chain of ETV6 (P41212 whole entry): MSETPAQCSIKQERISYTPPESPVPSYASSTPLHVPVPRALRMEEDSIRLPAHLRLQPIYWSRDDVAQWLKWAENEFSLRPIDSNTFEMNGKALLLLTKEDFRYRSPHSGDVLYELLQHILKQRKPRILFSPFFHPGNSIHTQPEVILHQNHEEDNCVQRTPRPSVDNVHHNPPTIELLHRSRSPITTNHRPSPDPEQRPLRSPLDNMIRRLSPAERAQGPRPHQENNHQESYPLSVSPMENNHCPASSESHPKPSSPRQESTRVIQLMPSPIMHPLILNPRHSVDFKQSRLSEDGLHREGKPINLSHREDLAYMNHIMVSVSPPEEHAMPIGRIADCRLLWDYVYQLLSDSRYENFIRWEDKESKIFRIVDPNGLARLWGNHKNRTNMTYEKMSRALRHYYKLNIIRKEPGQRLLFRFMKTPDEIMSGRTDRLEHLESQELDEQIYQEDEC
Method in brief: as §1

With AACCGC the binding signal (ELK1) was 1.07 fold enrichment (6-mer frequency, TF over GST control), the binding signal (GABPA) was 1.1 fold enrichment (6-mer frequency, TF over GST control) and the binding signal (ERG) was 1.09 fold enrichment (6-mer frequency, TF over GST control). For the same sequence, the binding signal (ELF1) was 1.11 fold enrichment (6-mer frequency, TF over GST control), the binding signal (EHF) was 1.18 fold enrichment (6-mer frequency, TF over GST control) and the binding signal (SPIB) was 1.12 fold enrichment (6-mer frequency, TF over GST control). For the same sequence, the binding signal (FEV) was 1.09 fold enrichment (6-mer frequency, TF over GST control), the binding signal (ETV5) was 1.09 fold enrichment (6-mer frequency, TF over GST control) and the binding signal (ELF4) was 1.12 fold enrichment (6-mer frequency, TF over GST control). The binding signal (ETV2) was 1.12 fold enrichment (6-mer frequency, TF over GST control), the binding signal (ELF3) was 1.1 fold enrichment (6-mer frequency, TF over GST control) and the binding signal (ETV1) was 1.02 fold enrichment (6-mer frequency, TF over GST control). The binding signal (ERF) was 1.08 fold enrichment (6-mer frequency, TF over GST control), the binding signal (ETV3L) was 1.08 fold enrichment (6-mer frequency, TF over GST control) and the binding signal (ETS2) was 1.1 fold enrichment (6-mer frequency, TF over GST control). The binding signal (SPDEF) was 1.11 fold enrichment (6-mer frequency, TF over GST control), the binding signal (ETV7) was 1.07 fold enrichment (6-mer frequency, TF over GST control) and the binding signal (ETV3) was 1.08 fold enrichment (6-mer frequency, TF over GST control). The binding signal (ETV6) was 1.19 fold enrichment (6-mer frequency, TF over GST control).
